PubChem BioAssay AID504832 (National Center for Advancing Translational Sciences (NCATS), 2011)
Hit rate of the full screen: of about 310,000 compounds, about 18,000 (5.8%) were called active. Roughly 22% stayed inconclusive and do not appear here. What follows is part of a selection rich in actives, with near analogues and random picks from the rest. Unmarked numbers belong to inactive results. The call rests on the fitted dose curve; in most records, active means well fitted inhibition curve with a large enough effect; inconclusive means small, poorly fitted or top-dose-only effect, or another doubt; inactive means no such curve, though single readings can be large or run the other way.

Assay: Primary qHTS for delayed death inhibitors of the malarial parasite plastid, 48 hour incubation
Details: P. falciparum luciferase growth in erythrocytes; series mostly up to 28.7 µM; activity change, negative = inhibition: at the top concentration
Description: The goal of this screen is to discover new antimalarial compounds that act by inhibiting the development of the apicoplast in the malarial parasite Plasmodium falciparum. The biochemical processes that make this organelle essential for erythrocytic stage parasites are not well understood. However, antibiotics such as azithromycin and tetracycline, which target the apicoplast translational machinery, have a potent antimalarial effect.
We have developed a cell-based assay that measures parasite growth based on the expression of an integrated copy of a firefly luciferase reporter. To detect small molecules that cause this "delayed death" phenotype, erythrocytes infected with the luciferase-expressing parasites were incubated with compounds for either one or two generations, corresponding to 48 and 96 hours, respectively. Compounds that inhibit parasite growth in the second generation, but not the first, should be enriched in antimalarials that target the apicoplast. Growth inhibition is detected by a decrease in luciferase activity.
Assay Provider: David Fidock and Eric Ekland, Columbia University
Keywords: NIH Roadmap, MLPCN, MLI, MLSMR, qHTS, NCGC, qHTS, malaria, luciferase, viability
Four microliters of culture medium (RPMI 1640 with 0.5% w/v Albumax (GIBCO), 24 mM sodium bicarbonate and 10 ug/mL gentamycin) were dispensed by a Multi-drop Combi into white solid 1536-well plates (Grenier) and 23 nL compound was added by a pin tool. Four microliters of infected erythrocytes (2% hematocrit, 0.1% parasitemia final concentration) in culture medium were dispensed and the plates incubated for 48 hours at 37 C in 5% CO2. Two microliters of luciferase detection reagent was added and luminescence was detected by a ViewLux (PerkinElmer) reader.
On the % scale 0 is the no-effect control and ±100 the full control effect; potency means the concentration at half of the fitted maximal effect.

Row | Structure (SMILES) | activity change, negative = inhibition [%] | Potency
1 | CC1CCN(C(=O)CCc2nnc3ccc(NCc4ccco4)nn23)CC1 | 0 | –
2 | COc1cccc(C2CC(c3cccs3)=NN2C(=O)CSC2=NCCS2)c1OC (stereo unspecified) | – | 10.4 µM (active)
3 | COc1ccc(NS(=O)(=O)c2ccc(NC(C)=O)cc2)cc1OC | -1.61 | –
4 | Cc1ccc(C(=O)OCC(=O)NC(=O)Cc2ccccc2)c(O)c1 | 0.538 | –
5 | Cc1cccc(OCC(=O)NCCNC(=O)c2cccnc2)c1 | 5.02 | –
6 | N#CC1(NC(=O)COC(=O)CCN=C2NS(=O)(=O)c3ccccc32)CCCCC1 | 0.444 | –
7 | CC(C)(C)c1ccc(S(=O)(=O)N2CCN(C(=O)c3ccc4c(c3)C(=O)N(Cc3ccncc3)C4=O)CC2)cc1 | -2.86 | –
8 | O=C(Nc1ccc(O)cc1)c1ccc(NC(=O)c2ccco2)cc1 | 81.7 | –
9 | Cc1ccc(NS(=O)(=O)c2cc3c(cc2C)NC(=O)CO3)cc1 | -9.35 | –
10 | O=c1oc2c(CN3CCCCC3)c(O)ccc2c2c1CCCCC2 | – | 2.94 µM (active)
11 | COc1ccccc1CN(C)C(=O)C1(c2ccc(Cl)cc2)CC1 | -29.6 | –
12 | COc1ccccc1NC(=O)Nc1nnc(Cc2ccc(F)cc2)s1 | -1.81 | –
13 | COc1ccc(OC)c(C(=O)NC(CC(N)=O)c2ccc(N3CCC(N4CCCCC4)CC3)c([N+](=O)[O-])c2)c1 (stereo unspecified) | 9.68 | –
14 | COc1cccc(NC(=O)CSc2nnc(Cc3ccc(OC)c(OC)c3)o2)c1 | 8.6 | –
15 | CC(C)NC(=O)COCc1cc(-c2ccc3c(c2)OCO3)on1 | 41.4 | –
16 | Cc1ccc(CS(=O)(=O)CCC(=O)NCc2ccc(F)cc2)cc1 | 21.5 | –
17 | O=C1NNC(c2ccccc2)=N/C1=C\c1ccc(Cl)cc1 | – | 6.57 µM (active)
18 | COc1ccc(S(=O)(=O)NC(C)c2ccccc2)cc1C(=O)N1CCCCC1 (stereo unspecified) | -18.6 | –
19 | CC(=O)Nc1ccc(NC(=O)C(NS(=O)(=O)c2ccc3c(c2)OCCO3)C(C)C)cc1 (stereo unspecified) | -15.4 | –
20 | CCN(c1ccccc1)S(=O)(=O)c1cccc(C(=O)NCc2ccccc2CN2CCOCC2)c1 | – | 13.1 µM (active)
21 | CCC(c1nnnn1C1CCCC1)N1CCN(C(=O)c2ccco2)CC1 (stereo unspecified) | – | 8.28 µM (active)
22 | Cn1c(N)cc(-c2ccc(F)cc2)c(C#N)c1=O | -9.99 | –
23 | O=C(CCl)Nc1ccc(Sc2ccc(NC(=O)CCl)cc2)cc1 | – | 3.29 µM (active)
24 | Cc1ccc(NC(=O)CCCNC(=O)c2ccc(Cl)cc2)cc1S(=O)(=O)N1CCCCC1 | 6.37 | –
25 | CN1CN(C)c2ccc([N+](=O)[O-])c3cccc1c23 | 34.5 | –
26 | NC(=O)CC(NC(=O)Cc1ccc(Br)cc1)c1ccc(NC2CC3CCC2C3)c([N+](=O)[O-])c1 (stereo unspecified) | 8.6 | –

Row | Structure (SMILES) | activity change, negative = inhibition [%] | Potency
27 | c1ccc(NCc2cccc3ccccc23)nc1 | 5.25 | –
28 | CN(C(=O)COC(=O)CCCc1c[nH]c2ccccc12)c1c(N)n(Cc2ccccc2)c(=O)[nH]c1=O | 3.11 | –
29 | CC1(C)O[C@@H]2[C@H](O1)[C@@H](COS(=O)(=O)O)O[C@H]2n1cnc2c(=O)[nH]cnc21 | 40.8 | –
30 | COc1ccc(CCNS(=O)(=O)c2cn(C)nc2C)cc1 | 32.5 | –
31 | O=C(CC1CCCCC1)Nc1c2c(nn1-c1ccc(F)cc1)CS(=O)(=O)C2 | -10.4 | –
32 | Cc1cc(C)cc(C(=O)N(CCc2ccccc2)C2=CC3CCC(C2)N3C)c1 (stereo unspecified) | – | 11.7 µM (active)
33 | O=C(NCc1ccco1)c1ccc([N+](=O)[O-])cc1Cl | 14.9 | –
34 | Cc1cc(NC(=O)CCC(=O)N(CC(=O)NCC2CCCO2)c2ccccc2)no1 (stereo unspecified) | 3.81 | –
35 | O=C(CN1CCOCC1)Nc1c(Cl)cc(Cl)cc1Cl | 19.4 | –
36 | COc1cc(CNc2ncn[nH]2)ccc1OCc1ccccc1C | 17.2 | –
37 | O=C(Nc1cccc(C(F)(F)F)c1)c1ccc(N2CCNCC2)c([N+](=O)[O-])c1 | – | 2.62 µM (active)
38 | CCOC(=O)c1c(NC(=O)C2CCN(S(=O)(=O)c3ccc(Cl)cc3)CC2)sc2c1CCCC2 | – | 8.28 µM (active)
39 | Cc1cc2c(cc1C)NC(c1ccccn1)C1=C(CC(C)(C)CC1=O)N2 (stereo unspecified) | – | 10.4 µM (active)
40 | NC(=O)C1CCN(C(=O)c2cn(-c3ccccc3)nc2-c2cccnc2)CC1 | 20.7 | –
41 | COc1ccc(S(=O)(=O)NCC(c2ccco2)N2CCOCC2)cc1 (stereo unspecified) | -6.97 | –
42 | CCc1cccc(NC(=O)CCC(=O)O)c1 | 2.01 | –
43 | CCOc1ccc(C(=O)Nc2cc(Cl)ccc2-n2cncn2)cc1OC | 15.5 | –
44 | CN(C)CCCN(C(=O)c1ccc(S(=O)(=O)N2CCCc3ccccc32)cc1)c1nc2ccc(F)cc2s1 | – | 13.1 µM (active)
45 | COc1ccc(N2C(=O)C(O)C2c2ccc(C)cc2)cc1 (stereo unspecified) | 5.17 | –
46 | O=C(CN1C(=O)CSC1=O)N1CCCC(Nc2ccc(F)cc2)C1 (stereo unspecified) | -15.8 | –
47 | Cc1nn(-c2ccccc2)c(C)c1NC(=O)COC(=O)Cc1ccccc1 | -4.45 | –
48 | COc1ccc(-n2c(-c3ccccc3)nc3ccccc3c2=O)cc1 | 4.43 | –
49 | CCCC(c1nnnn1C(C)(C)C)N1CCN(Cc2ccccc2)CC1 (stereo unspecified) | -12.9 | –
50 | CCC1=NN2C(=N)/C(=C/c3cc(C)n(-c4ccccc4)c3C)C(=O)N=C2S1 | -0.786 | –
51 | Cc1nn(Cc2ccccc2)c(C)c1C(=O)NCCCN1CCCC1=O | 9.89 | –
